{"source": "PubChem BioAssay (NCATS)", "key": {"[1]": {"target": "Glutathione peroxidase 1 (Homo sapiens) (UniProt P07203)", "sequence (P07203 whole entry, looked up)": "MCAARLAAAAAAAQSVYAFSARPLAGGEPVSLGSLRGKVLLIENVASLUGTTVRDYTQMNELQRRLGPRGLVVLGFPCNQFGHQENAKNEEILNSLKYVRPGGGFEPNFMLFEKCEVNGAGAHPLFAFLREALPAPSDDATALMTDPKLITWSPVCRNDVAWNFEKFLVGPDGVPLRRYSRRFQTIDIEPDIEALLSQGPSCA", "assay": "Primary qHTS Assay for Inhibitors of Recombinant Selenoprotein Glutathione Peroxidase 1 (GPX1) (AID 1845191); note: nearly all actives have a fitted effect of over 65% in size", "outline": "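GR-coupled readout: NADPH consumption tracked by fluorescence, ex 340/em 450 nm, at t=0 and after 15 min at RT. Final mix 10 nM GPX1, 1 mM GSH, 0.5 mM CHP, 0.5 mM NADPH, 100 nM GR, 0.01% BSA, following 30 min enzyme–compound preincubation.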"}, "[2]": {"target": "Phospholipid hydroperoxide glutathione peroxidase GPX4 (Homo sapiens) (UniProt P36969)", "sequence (P36969 whole entry, looked up)": "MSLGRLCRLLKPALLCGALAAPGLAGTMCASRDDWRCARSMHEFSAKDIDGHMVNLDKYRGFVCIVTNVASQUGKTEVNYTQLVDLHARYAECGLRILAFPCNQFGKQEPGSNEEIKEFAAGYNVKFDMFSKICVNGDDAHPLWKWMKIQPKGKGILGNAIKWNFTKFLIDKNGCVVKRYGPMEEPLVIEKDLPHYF", "assay": "Primary qHTS Assay for Inhibitors of Recombinant Selenoprotein Glutathione Peroxidase 4 (GPX4) (AID 1845192); note: nearly all actives have a fitted effect of over 65% in size", "outline": "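Steps: GPX4 plus compound, 30 min RT; add GR/GSH/NADPH master mix; start with cumene hydroperoxide; read 340/450 nm fluorescence at 0 and 15 min. Finals were 200 nM GPX4, 1 mM GSH, 0.5 mM CHP, 0.5 mM NADPH, 100 nM GR.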"}, "[3]": {"target": "Metallo-beta-lactamase type 2 (Klebsiella pneumoniae) (UniProt C7C422)", "sequence (C7C422 whole entry, looked up)": "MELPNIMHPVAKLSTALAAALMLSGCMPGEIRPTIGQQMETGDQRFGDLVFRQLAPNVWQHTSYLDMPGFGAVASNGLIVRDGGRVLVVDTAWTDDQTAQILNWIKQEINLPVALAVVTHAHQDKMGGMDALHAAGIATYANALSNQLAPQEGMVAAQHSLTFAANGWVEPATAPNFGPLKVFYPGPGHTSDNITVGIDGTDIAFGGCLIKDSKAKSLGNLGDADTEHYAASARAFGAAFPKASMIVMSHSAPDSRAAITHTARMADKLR", "assay": "qHTS to identify inhibitors of the New Delhi Metallo-beta-lactamase (NDM): assay validation screen against the NCATS LOPAC Collection (AID 1794843);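 note: nitrocefin turnover by NDM-1 measured as 485 nm absorbance at plateau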", "outline": "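NDM-1 at 2 nM final in 50 mM HEPES pH 7.0 with 1 uM ZnSO4 and 0.01% Tween20 was preincubated with library compounds in DMSO. Nitrocefin (50 uM stock) was then added, and absorbance at 485 nm was read at the kinetic plateau.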"}, "[4]": {"assay": "Quantitative High-Throughput drug screen in 47 multiple myeloma cell lines against the NCATS MIPE library collection: FR4_PLB cell viability assay (AID 1918924; note: nearly all actives have a fitted effect of over 35% in size)", "outline": "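Steps: seed 500 cells per well; pin-transfer MIPE 4.0 library; incubate 48 h at 37C, 5% CO2, humidified; add CellTiter-Glo, 5 min room temperature; read luminescence.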"}, "[5]": {"target": "Luciferin 4-monooxygenase (Photinus pyralis) (UniProt P08659)", "assay": "Primary firefly luciferase (FLuc) qHTS assay for identification of artifact compounds. (AID 1845220); note: nearly all actives have a fitted effect of over 60% in size", "settings": "outcome: at 54.1 µM (top of the series) unless noted", "outline": "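Titrated compounds were incubated 15 min at RT, protected from light, with luciferin and ATP at 10 uM; reaction started with 10 nM FLuc, luminescence imaged at 5 min, and concentration-response fitted by Hill equation.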"}, "[6]": {"assay": "Primary fluorescence-based thiol-reactive (MSTI) qHTS assay for identification of artifact compounds. (AID 1845221);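 note: thiol-reactive compounds lower the probe fluorescence signal; nearly all actives have a fitted effect of over 65% in size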", "outline": "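Curve-fitted percent inhibition (4-parameter Hill) derived from fluorescence, Ex 525/Em 598 nm, scaled with Acetyl-MSTI and MSTI; 1 h incubation at room temperature.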"}, "[7]": {"assay": "Primary redox qHTS assay for identification of artifact compounds. (AID 1845223)", "text": "PI: Alexander Tropsha Ph.D.\nUNC Eshelman School of Pharmacy\nUniversity of North Carolina, Chapel Hill, North Carolina\nHits from high-throughput screening (HTS) of chemical libraries are often false positives due to their interference with the assay detection technology. In response to this problem, we generated the largest publicly available library of chemical liabilities and developed a free webtool to predict HTS artifacts, both of which are described herein. More specifically, we generated, curated, and integrated HTS datasets for thiol reactivity, redox activity, and luciferase (firefly and nano) activity. Using these curated datasets, we developed and validated several Quantitative Structure-Interference Relationship (QSIR) models to predict nuisance behavior. […] These models were employed for virtual profiling of the National Center for Advancing Translational Science's (NCATS) in-house library, and 256 compounds for each assay were selected for the experimental validation of nuisance behavior. The BA for these external predictions ranged from 58 to 78% for compounds within the applicability domains of the models. […] The models developed in this study, along with aggregation models previously developed by our group (SCAM Detective) were implemented in \"Liability Predictor,\" an online tool which may be used as part of chemical library design or for triaging HTS hits. Both the models and the curated datasets are publicly available at https://liability.mml.unc.edu/.\nSEQUENCE No. (e.g., 1, 2, 3, etc.); […] (e.g., Cells, Incubation, Reagent, etc.); VALUE; DESCRIPTION.\n1; Reagent; 3 uL; Amplex Red and HRP mixture.\n2; Compounds and control; 16 nL; Kalypsis pin tool (Wako USA) equipped with a 1536-well pin head. […]\n6; Detection; Fluorescence, ViewLux microplate reader, 525 nm excitation, 598 nm emission.\nNOTES (numbers refer to Sequence numbers above)\n1. […]\n6. Samples were read for fluorescence (Ex/Em = 525(20)/598(25) nm) on a ViewLux CCD imager (PerkinElmer). […]"}, "[8]": {"target": "Nuclear receptor subfamily 1 group I member 3 (Homo sapiens) (UniProt Q14994)", "sequence (Q14994 whole entry, looked up)": "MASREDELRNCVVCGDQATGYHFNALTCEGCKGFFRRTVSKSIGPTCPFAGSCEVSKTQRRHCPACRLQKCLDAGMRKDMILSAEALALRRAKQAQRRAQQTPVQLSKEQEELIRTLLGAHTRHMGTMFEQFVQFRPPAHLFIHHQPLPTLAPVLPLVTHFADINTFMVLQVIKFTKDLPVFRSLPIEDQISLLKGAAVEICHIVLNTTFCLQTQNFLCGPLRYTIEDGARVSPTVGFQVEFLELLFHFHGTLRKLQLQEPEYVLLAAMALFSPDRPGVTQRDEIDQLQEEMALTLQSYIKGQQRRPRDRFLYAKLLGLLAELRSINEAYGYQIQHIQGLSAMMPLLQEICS", "assay": "Primary qHTS for antagonist of constitutive androstane receptor (CAR) against the NCATS DSHEA and TCM libraries (AID 1794836);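 note: HepG2 cells stably expressing hCAR with CYP2B6 luciferase reporter stimulated by CITCO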", "outline": "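HepG2-CYP2B6-hCAR cells, attached 5 h, given compounds plus CITCO agonist […], incubated 24 h at 37 C. Luciferase luminescence read, multiplexed with CellTiter-Fluor viability (Ex/Em 405/540 nm).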"}, "[9]": {"assay": "NCATS anti-infectives library activity on HEK293 viability as a counter-qHTS vs the C. elegans viability qHTS (AID 1745854)", "outline": "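Compound titrations (final up to 41.7 uM) were incubated with HEK293 cells for 24 hr at 37C under 5% CO2. Viable cells were quantified with CellTiter-Glo after 10 min at ambient temperature.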"}}, "note": "Inconclusive results are not listed. A call without a number means that no potency is given here. Active and inactive are the calls of the source. Calls come from the whole dose curve; as a rule, active = well fitted curve in the direction sought with a large enough effect; inconclusive = small, poorly fitted or top-dose-only effect, or another doubt; inactive = no such curve, though single readings can be large; an effect the other way counts as inactive or inconclusive.", "data": [{"smiles": "C[C@@H]1CC2=CC(=O)CC[C@@H]2[C@H]2CC[C@@]3(C)[C@@H](CC[C@]3(C)O)[C@@H]21", "values": [{"measurement": "Potency", "setting": "[1]", "result": "inactive"}, {"measurement": "Potency", "setting": "[2]", "result": "inactive"}]}, {"smiles": "O=P1(N(CCCl)CCCl)NCCCO1", "note": "(configuration not stated)", "values": [{"measurement": "outcome", "setting": "[3]", "result": "inactive"}, {"measurement": "Potency", "setting": "[1]", "result": "inactive"}, {"measurement": "Potency", "setting": "[2]", "result": "inactive"}, {"measurement": "Potency", "setting": "[4]", "result": "inactive"}]}, {"smiles": "CC(NC(C)(C)C)C(=O)c1cccc(Cl)c1", "note": "(configuration not stated)", "values": [{"measurement": "outcome", "setting": "[3]", "result": "inactive"}, {"measurement": "Potency", "setting": "[1]", "result": "inactive"}, {"measurement": "Potency", "setting": "[2]", "result": "inactive"}, {"measurement": "outcome", "setting": "[5]", "result": "inactive"}, {"measurement": "outcome", "setting": "[6]", "result": "inactive"}, {"measurement": "outcome", "setting": "[7]", "result": "inactive"}, {"measurement": "Potency", "setting": "[4]", "result": "inactive"}]}, {"smiles": "O=C(O)c1cc(O)c(O)c(O)c1", "values": [{"measurement": "outcome", "setting": "[8]", "result": "inactive"}]}, {"smiles": "O=C1OC(c2ccc(O)c(S(=O)(=O)O)c2)(c2ccc(O)c(S(=O)(=O)O)c2)c2c(Br)c(Br)c(Br)c(Br)c21", "values": [{"measurement": "Potency", "setting": "[1]", "result": "inactive"}]}, {"smiles": "CCC1(c2ccc(N)cc2)CCC(=O)NC1=O", "note": "(configuration not stated)", "values": [{"measurement": "outcome", "setting": "[3]", "result": "inactive"}, {"measurement": "Potency", "setting": "[1]", "result": "inactive"}, {"measurement": "Potency", "setting": "[2]", "result": "inactive"}, {"measurement": "Potency", "setting": "[4]", "result": "inactive"}]}, {"smiles": "CCCCCN(C)CCC(O)(P(=O)(O)O)P(=O)(O)O", "values": [{"measurement": "outcome", "setting": "[3]", "result": "inactive"}, {"measurement": "Potency", "setting": "[1]", "result": "inactive"}, {"measurement": "Potency", "setting": "[2]", "result": "inactive"}]}, {"smiles": "NCCc1ccc(O)cc1", "values": [{"measurement": "outcome", "setting": "[3]", "result": "inactive"}, {"measurement": "Potency", "setting": "[1]", "result": "inactive"}, {"measurement": "Potency", "setting": "[2]", "result": "inactive"}]}, {"smiles": "Cc1ncsc1CCCl", "values": [{"measurement": "outcome", "setting": "[3]", "result": "inactive"}, {"measurement": "Potency", "setting": "[1]", "result": "inactive"}, {"measurement": "Potency", "setting": "[2]", "result": "inactive"}]}, {"smiles": "C[C@]12CC[C@H]3[C@@H](CCC4=CC(=O)CC[C@@H]43)[C@@H]1CC[C@@H]2OC(=O)CCC1CCCCC1", "values": [{"measurement": "Potency", "setting": "[1]", "result": "inactive"}]}, {"smiles": "c1ccc2c(c1)sc1ccccc12", "values": [{"measurement": "Potency", "setting": "[1]", "result": "inactive"}, {"measurement": "Potency", "setting": "[2]", "result": "inactive"}]}, {"smiles": "CNC(C)(C)Cc1ccccc1", "values": [{"measurement": "Potency", "setting": "[1]", "result": "inactive"}, {"measurement": "Potency", "setting": "[2]", "result": "inactive"}]}, {"smiles": "O=C(O)CCCC[C@@H]1SC[C@@H]2NC(=O)N[C@@H]21", "values": [{"measurement": "outcome", "setting": "[8]", "result": "inactive"}]}, {"smiles": "Nc1ccc(C(=O)O)cc1", "values": [{"measurement": "outcome", "setting": "[8]", "result": "inactive"}]}, {"smiles": "CC(C)(C)NCC(O)c1ccccc1Cl", "note": "(configuration not stated)", "values": [{"measurement": "outcome", "setting": "[9]", "result": "inactive"}, {"measurement": "outcome", "setting": "[3]", "result": "inactive"}, {"measurement": "Potency", "setting": "[1]", "result": "inactive"}, {"measurement": "Potency", "setting": "[2]", "result": "inactive"}]}, {"smiles": "COc1ccc2c(c1OC)C(=O)O[C@H]2[C@@H]1c2cc3c(cc2CCN1C)OCO3", "values": [{"measurement": "outcome", "setting": "[3]", "result": "inactive"}, {"measurement": "Potency", "setting": "[1]", "result": "inactive"}, {"measurement": "Potency", "setting": "[2]", "result": "inactive"}]}]}
